Results: PubChem BioAssay (EPA / NIEHS)
Inconclusive results are not listed. Activity calls are given as the source filed them. How the source made its calls, unless noted: active means hit-call score of the fitted dose curve at least 0.9, where 1 is the maximum; inactive means score below 0.9.

Key:
[1] = molecular target: Retinoic acid receptor RXR-alpha (Homo sapiens) (UniProt P19793); experiment: OT_NURR1_NURR1RXRa_0480: Odyssey Thera (OT) 8-hour HEK293T Protein Complementation Assay for Nurr1/retinoid X receptor (RXR) (AID 2283385; active means hit-call score of the fitted dose curve at least 0.9, where 1 is the maximum)
Procedure, shortened: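 Read-out: fluorescence from protein-fragment complementation between Nurr1 and RXRα in human HEK293T cells, 8 h after dosing. DMSO served as negative control; increased signal counted as activity.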

[2] = molecular target: Peroxisome proliferator-activated receptor gamma (Homo sapiens) (UniProt P37231); experiment: OT_PPARg_PPARgSRC1_0480: Odyssey Thera (OT) 8-hour Protein-Complementation Assay for Peroxisome Proliferator-activated Receptor Gamma / SRC-1 Co-activator (AID 2283387; active means hit-call score of the fitted dose curve at least 0.9, where 1 is the maximum;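 further: nuclear to cytoplasmic split Venus YFP fluorescence ratio reporting PPARg SRC-1 interaction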)
Procedure, shortened: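 Read-out: 488 nm N/C fluorescence ratio from complemented Venus YFP fragments, ≥350 cells per image, gain-of-signal fitted against DMSO baseline. Fusions of PPARg/SRC-1 with IFP1/IFP2 expressed transiently in HEK293T; compounds applied 8 h.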

[3] = molecular target: Peroxisome proliferator-activated receptor gamma (Homo sapiens) (UniProt P37231); experiment: OT_PPARg_PPARgSRC1_1440: Odyssey Thera (OT) 24-hour Protein-Complementation Assay for Peroxisome Proliferator-activated Receptor Gamma/ SRC-1 Co-activator (AID 2283388; active means hit-call score of the fitted dose curve at least 0.9, where 1 is the maximum;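 further: nuclear to cytoplasmic ratio of reconstituted Venus YFP fluorescence in fixed imaged cells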)
Procedure, shortened: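 Cells carrying the PPARg/SRC-1 fragment-complementation reporter receive compound for 24 hours, are fixed and counterstained with Draq5, then imaged. Increased nuclear relative to cytoplasmic YFP fluorescence above DMSO baseline indicates binding activity.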

[4] = CEETOX_H295R_11DCORT: CeeTox H295R High-throughput Steroidogenesis Assay for 11-Deoxycortisol (11DCORT) (AID 2283432); settings: actives raise or lower the signal
Procedure, shortened: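 H295R cells; 10 uM forskolin prestim 48 h; compound in 0.1% DMSO 48 h; media extracted with MTBE; 11-deoxycortisol by LC-MS/MS, 7-point standard curve; gain/loss vs DMSO baseline; viability by MTT in same wells.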

[5] = CEETOX_H295R_OHPREG: CeeTox H295R High-throughput Steroidogenesis Assay for OH-Pregnenolone (OHPREG) (AID 2283434); settings: actives raise or lower the signal
Procedure, shortened: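 H295R, 10 uM forskolin pre-stim 48 h; test chemical 48 h, 0.1% DMSO final. MTBE extraction, reverse-phase C18 HPLC-ESI+ MS/MS of medium. Gain/loss vs DMSO; viability by MTT in same wells.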

[6] = CEETOX_H295R_OHPROG: CeeTox H295R High-throughput Steroidogenesis Assay for OH-Progesterone (OHPROG) (AID 2283435); settings: actives raise or lower the signal;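 on AC50: 17alpha-hydroxyprogesterone secreted into medium measured by HPLC-MS/MS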
Procedure, shortened: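 HPLC-MS/MS quantification of 17alpha-hydroxyprogesterone secreted by H295R cells after 48 h chemical exposure, following 48 h 10 uM forskolin prestimulation. Gain or loss of signal fitted relative to DMSO. Viability checked by MTT in the same wells.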

[7] = CEETOX_H295R_CORTISOL: CeeTox H295R High-throughput Steroidogenesis Assay for Cortisol (AID 2283438); settings: actives raise or lower the signal;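 further: cortisol secreted into medium quantified by LC-MS/MS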
Procedure, shortened: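 Read-out: cortisol in culture medium by reverse-phase C18 HPLC with ESI-positive tandem MS, after MTBE liquid-liquid extraction. Cells: human adrenal H295R, forskolin-primed (10 uM, 48 h) before 48 h chemical exposure in 0.1% DMSO.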

[8] = CEETOX_H295R_DOC: CeeTox H295R High-throughput Steroidogenesis Assay for DOC (AID 2283439); settings: actives raise or lower the signal
Procedure, shortened: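 Human adrenocortical H295R cells, passages up to 10, received 10 uM forskolin for 48 h before chemical addition. After another 48 h exposure in 0.1% DMSO, secreted DOC was measured by LC-MS/MS, with gain or loss fitted against DMSO controls.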

[9] = CEETOX_H295R_ESTRADIOL: CeeTox H295R High-throughput Steroidogenesis Assay for Estradiol (AID 2283440); settings: actives raise or lower the signal;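 further: estradiol secreted into medium quantified by LC-MS/MS after dansyl derivatisation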
Procedure, shortened: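 Readout is estradiol in conditioned medium, quantified by reverse-phase HPLC-MS/MS against a 7-point standard curve. Cells: H295R, forskolin-stimulated, then dosed 48 h in 0.1% DMSO; activity fitted in both directions relative to DMSO.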

[10] = CEETOX_H295R_ESTRONE: CeeTox H295R High-throughput Steroidogenesis Assay for Estrone (AID 2283441); settings: actives raise or lower the signal;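 further: estrone secreted into medium measured by LC-MS/MS after dansyl derivatization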
Procedure, shortened: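 Forskolin-stimulated H295R cells are treated 48 h with chemical, and estrone in the medium is measured by LC-MS/MS. Activity is fitted in both directions relative to DMSO controls, with chemicals diluted until MTT viability reaches at least 70%.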

[11] = CEETOX_H295R_PROG: CeeTox H295R High-throughput Steroidogenesis Assay for Progesterone (PROG) (AID 2283442); settings: actives raise or lower the signal
Procedure, shortened: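 Measured analyte is progesterone secreted by H295R cells at 48 h of chemical treatment, following 10 uM forskolin priming. Quantitation used HPLC-MS/MS against a 7-point standard curve; cytotoxicity was checked by MTT absorbance.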

[12] = molecular target: Retinoic acid receptor RXR-alpha (Homo sapiens) (UniProt P19793); experiment: OT_NURR1_NURR1RXRa_1440: Odyssey Thera (OT) 24-hour HEK293T Protein Complementation Assay for Nurr1/retinoid X receptor (RXR) (AID 2283386; active means hit-call score of the fitted dose curve at least 0.9, where 1 is the maximum)
Procedure, shortened: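 Fluorescence PCA read-out; HEK293T; 24 h post-dose; bait/prey fused to reporter fragments; gain-of-signal fit vs DMSO negative control.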

[13] = CEETOX_H295R_ANDR: CeeTox H295R High-throughput Steroidogenesis Assay for Androstenedione (ANDR) (AID 2283436); settings: actives raise or lower the signal;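 further: human H295R adrenal cells exposed for 48 h with androstenedione measured in medium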
Procedure, shortened: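 48 h chemical exposure, H295R cells, DMEM/F12 + ITS+ and Nu-Serum. Medium androstenedione: MTBE extraction, C18 reverse-phase HPLC, ESI+ MS/MS. Fit bidirectional vs DMSO; MTT viability in same wells.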

Measured: AC50

Retinoic acid receptor RXR-alpha (Homo sapiens), sequence (P19793 whole entry, looked up, the tested form may be a part): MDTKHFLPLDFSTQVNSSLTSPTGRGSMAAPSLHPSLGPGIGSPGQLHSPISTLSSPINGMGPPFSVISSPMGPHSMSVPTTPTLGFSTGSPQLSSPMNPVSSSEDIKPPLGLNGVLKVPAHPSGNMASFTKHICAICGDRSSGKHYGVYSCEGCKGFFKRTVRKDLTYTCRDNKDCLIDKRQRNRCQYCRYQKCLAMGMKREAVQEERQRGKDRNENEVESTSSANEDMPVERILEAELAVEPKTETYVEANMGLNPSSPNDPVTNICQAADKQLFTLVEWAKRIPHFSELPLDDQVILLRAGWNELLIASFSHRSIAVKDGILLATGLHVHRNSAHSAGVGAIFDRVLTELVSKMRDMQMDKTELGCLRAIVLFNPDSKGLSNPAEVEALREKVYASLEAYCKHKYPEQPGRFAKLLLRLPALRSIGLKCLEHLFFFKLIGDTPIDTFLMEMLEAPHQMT
Peroxisome proliferator-activated receptor gamma (Homo sapiens), sequence (P37231 whole entry, looked up, the tested form may be a part): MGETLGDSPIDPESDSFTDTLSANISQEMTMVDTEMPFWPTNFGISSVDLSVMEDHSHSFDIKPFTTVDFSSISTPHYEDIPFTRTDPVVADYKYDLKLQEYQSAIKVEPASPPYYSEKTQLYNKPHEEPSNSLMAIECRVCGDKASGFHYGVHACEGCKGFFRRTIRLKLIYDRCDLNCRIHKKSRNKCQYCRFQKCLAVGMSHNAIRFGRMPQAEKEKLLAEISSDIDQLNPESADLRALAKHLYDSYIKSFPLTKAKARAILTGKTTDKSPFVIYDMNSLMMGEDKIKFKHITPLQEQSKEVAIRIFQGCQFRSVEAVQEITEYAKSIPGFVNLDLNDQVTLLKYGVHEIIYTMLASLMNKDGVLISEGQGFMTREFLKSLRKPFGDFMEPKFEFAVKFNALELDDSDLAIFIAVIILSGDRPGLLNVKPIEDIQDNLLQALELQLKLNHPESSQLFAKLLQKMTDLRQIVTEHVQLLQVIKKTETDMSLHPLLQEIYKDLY

CCCCCOC(=O)CCC
inactive: [1] | [2]

CCN(CC)CCOC(=O)c1ccc(N)cc1
inactive: [2] | [3]

Nc1ccc(F)c([N+](=O)[O-])c1
active: [6] 37.7 µM | [11] 50 µM
inactive: [4] | [5] | [7] | [8] | [9] | [10]

O=C(O)c1ccc(C(=O)O)cc1
inactive: [12] | [2] | [3]

NCCNCCN
inactive: [12] | [2] | [3]

CCN(CC)c1ccc(C(=C2C=CC(=[N+](CC)CC)C=C2)c2ccc(S(=O)(=O)O)cc2S(=O)(=O)[O-])cc1
inactive: [2]

C=CC(C)(C)O
inactive: [4] | [5] | [6] | [13] | [7] | [8] | [9] | [10] | [11]

CC(C)=CCCC(C)=CCCC(C)=CCO
inactive: [1] | [2]
active: [5] 28.1 µM | [6] 31.5 µM
